The antibiotic and cytotoxicity screens of Wong et al. (2023)
Among all 39,000 compounds or so, about 1,500 (3.8%) were called active. The sample holds actives, similar compounds and a random draw of the others, so the mix is not that of the screen.

Each compound was assayed on HSkMC (human skeletal muscle cells) (assay: cytotoxicity call (relative viability < 0.9)). Conditions: 10 µM.

Row | SMILES | cytotoxicity call
1 | Cc1ccc(S[C@]2(C(=O)NC(C)C)CC(=O)N(Cc3ccccc3C(F)(F)F)[C@@H]2c2ccc(CO)cc2)cc1 | inactive
2 | C[C@@H]1CCCCO[C@H](CN(C)C(=O)c2ccccc2)[C@@H](C)CN([C@H](C)CO)C(=O)c2cc(NC(=O)C3CCCCC3)ccc2O1 | inactive
3 | COc1ccc(S(=O)(=O)N[C@@H]2C=C[C@H](CC(=O)N3CCC(Cc4ccccc4)CC3)O[C@@H]2CO)cc1 | inactive
4 | C[C@@H]1CN([C@H](C)CO)C(=O)c2cc(NS(=O)(=O)c3ccccc3)ccc2O[C@@H](C)CCCCO[C@H]1CN(C)S(=O)(=O)c1ccc(Cl)cc1 | active
5 | COc1ccc(NC(=O)N(C)C[C@@H]2OCCCC[C@@H](C)Oc3ccc(NC(=O)Cc4ccccc4)cc3C(=O)N([C@@H](C)CO)C[C@H]2C)cc1 | inactive
6 | NC1CCN(C(=O)N2CCCC2)CC1 | inactive
7 | C[C@H]1CN([C@@H](C)CO)C(=O)Cc2cc(NC(=O)Nc3ccccc3)ccc2O[C@H]1CN(C)Cc1ccc(C(F)(F)F)cc1 | active
8 | COc1ccc(S(=O)(=O)Nc2cccc3c2O[C@H](CN(C)Cc2ccncc2)[C@@H](C)CN([C@H](C)CO)C3=O)cc1 | inactive
9 | C[C@@H]1CN([C@H](C)CO)C(=O)c2c(c3ccccc3n2C)-c2ccccc2CO[C@@H]1CN(C)S(=O)(=O)c1ccc(C(F)(F)F)cc1 | inactive
10 | CO[C@H]1O[C@H](CO)[C@@H](OC(=O)Nc2cccc(F)c2)[C@H](OC(=O)Nc2ccccc2-c2ccccc2)[C@@H]1OC(=O)Nc1ccccc1-c1ccccc1 | active
11 | C[C@@H]1CCCCO[C@@H](CN(C)C(=O)c2ccccc2)[C@H](C)CN([C@H](C)CO)C(=O)c2cc(NC(=O)Nc3cccc4ccccc34)ccc2O1 | inactive
12 | C[C@H]1CCCCO[C@@H](CN(C)Cc2ccc(C(F)(F)F)cc2)[C@@H](C)CN([C@@H](C)CO)C(=O)c2cc(N(C)C)ccc2O1 | inactive
13 | C[C@H](CO)N1C[C@H](C)[C@@H](CN(C)Cc2ccc(-c3ccccc3)cc2)Oc2ccc(NS(=O)(=O)c3ccccc3)cc2C1=O | inactive
14 | C[C@@H]1CN([C@H](C)CN(C)C)C(=O)c2cc(NC(=O)Cc3cn(C)c4ccccc34)ccc2O[C@H]1CN(C)S(=O)(=O)c1ccc(Cl)cc1 | active
15 | CC(C)C[C@H](NC(=O)[C@H](CCc1ccccc1)NC(=O)CN1CCOCC1)C(=O)N[C@@H](Cc1ccccc1)C(=O)N[C@@H](CC(C)C)C(=O)[C@@]1(C)CO1 | active
16 | COCC(=O)Nc1ccc2c(c1)OC[C@@H](C)N(Cc1ccccc1OC)C[C@@H](C)[C@H](OC)CN(C)C2=O | inactive
17 | C[C@@H]1CN([C@H](C)CO)C(=O)c2c(c3ccccc3n2C)-c2ccccc2CO[C@@H]1CN(C)Cc1cccc(C(F)(F)F)c1 | inactive
18 | C[C@H]1CCCCO[C@H](CN(C)Cc2ccc(Cl)c(Cl)c2)[C@@H](C)CN([C@@H](C)CO)C(=O)c2cc(NC(=O)Nc3ccccc3)ccc2O1 | inactive
19 | C[C@@H]1CN([C@H](C)CO)C(=O)c2cc(NC(=O)Cc3cn(C)c4ccccc34)ccc2O[C@H]1CN(C)Cc1ccc(C(F)(F)F)cc1 | inactive
20 | C[C@H](CO)N1C[C@H](C)[C@@H](CN(C)S(=O)(=O)c2ccc(Cl)cc2)OCCCC[C@H](C)Oc2ccc(NC(=O)c3ccccc3)cc2C1=O | inactive
21 | CC(C)NC(=O)N(C)C[C@@H]1OCCCC[C@@H](C)Oc2ccc(NS(=O)(=O)c3cn(C)cn3)cc2C(=O)N([C@@H](C)CO)C[C@H]1C | inactive
22 | O=C1N(Cc2ccccc2)Cc2ccccc2C[C@]12N=C(c1ccc(OCCCO)cc1)O[C@@H]2c1ccccc1 | inactive

Row | SMILES | cytotoxicity call
23 | CCC(=O)OCC(=O)C1(OC(=O)CC)C(C)CC2C3CCC4=CC(=O)C=CC4(C)C3(Cl)C(O)CC21C (stereo unspecified) | inactive
24 | O=C(C[C@@H]1C=C[C@@H](NC(=O)c2cccc(F)c2)[C@H](CO)O1)NCCN1CCCC1 | inactive
25 | C[C@@H]1CN([C@H](C)CO)C(=O)c2cc(NS(=O)(=O)c3ccc(Cl)cc3)ccc2O[C@@H]1CN(C)Cc1ccc(Oc2ccccc2)cc1 | active
26 | CC(C)(N)C(=O)N[C@H](COCc1ccccc1)C(=O)N1CCC2(CC1)CN(S(C)(=O)=O)c1ccccc12 | active
27 | C[C@H]1CN([C@@H](C)CO)C(=O)Cc2cc(NC(=O)Cc3cn(C)c4ccccc34)ccc2O[C@@H]1CN(C)Cc1ccc(Cl)c(Cl)c1 | active
28 | COc1ccc(NC(=O)Nc2ccc3c(c2)C(=O)N([C@H](C)CO)C[C@@H](C)[C@H](CN(C)C(=O)Nc2cccc4ccccc24)O3)cc1 | inactive
29 | O=C(Oc1ccccc1C(=O)O)c1ccccc1O | inactive
30 | C[C@H]1CN([C@@H](C)CO)C(=O)Cc2cc(NS(=O)(=O)c3ccccc3)ccc2O[C@@H]1CN(C)Cc1ccc(Oc2ccccc2)cc1 | active
31 | CC(C)C[N+]1(C)Cc2ccccc2C1 | inactive
32 | COc1ccccc1CN(C)C[C@H]1OCc2ccccc2-c2c(n(C)c3ccccc23)C(=O)N([C@@H](C)CO)C[C@H]1C | inactive
33 | COc1cc(C(=O)OCCN2CCN(CCOC(=O)c3cc(OC)c(OC)c(OC)c3)CC2)cc(OC)c1OC | inactive
34 | C[C@@H]1CN([C@H](C)CO)C(=O)c2c(c3ccccc3n2C)-c2ccccc2CO[C@H]1CN(C)Cc1cccc(C(F)(F)F)c1 | inactive
35 | C[C@@H]1O[C@@H](O[C@H]2[C@H](OC(=O)[C@]34CCC(C)(C)C[C@H]3C3=CC[C@H]5[C@@]6(C)CC[C@H](O[C@@H]7O[C@H](CO)[C@@H](O)[C@H](O)[C@H]7O)C(C)(C)[C@@H]6CC[C@@]5(C)[C@]3(C)C[C@H]4O)OC[C@H](O)[C@@H]2O)[C@H](O)[C@H](O[C@@H]2OC[C@H](O)[C@H](O)[C@H]2O)[C@H]1O[C@@H]1OC[C@@H](O)[C@H](O[C@@H]2OC[C@H](O)[C@H](O)[C@H]2O)[C@H]1O | inactive
36 | C[N+](C)(CCOc1ccccc1)Cc1ccccc1.O=C(O)c1cc2ccccc2c(Br)c1O | inactive
37 | C[C@H]1CN([C@@H](C)CO)C(=O)c2cc(NS(=O)(=O)c3ccc(Cl)cc3)ccc2O[C@H]1CN(C)C(=O)Nc1cccc2ccccc12 | inactive
38 | C[C@@H]1CN([C@H](C)CO)C(=O)c2cc(NC(=O)c3ccncc3)ccc2O[C@H]1CN(C)Cc1ccc(Oc2ccccc2)cc1 | inactive
39 | C[C@@H]1CN([C@H](C)CO)C(=O)Cc2cc(NC(=O)Nc3ccc4c(c3)OCO4)ccc2O[C@@H]1CN(C)Cc1ccc(-c2ccccc2)cc1 | active
40 | COc1ccc(NC(=O)N(C)C[C@@H]2Oc3ccc(NC(=O)CCCCCC(=O)Nc4ccccc4N)cc3C(=O)N([C@@H](C)CO)C[C@@H]2C)cc1 | inactive
41 | Cc1noc(C)c1S(=O)(=O)Nc1ccc2c(c1)CC(=O)N([C@@H](C)CO)C[C@@H](C)[C@@H](CN(C)S(=O)(=O)c1cccs1)O2 | inactive
42 | COc1ccc(S(=O)(=O)Nc2ccc3c(c2)C(=O)N([C@@H](C)CO)C[C@H](C)[C@H](CN(C)Cc2ccc(C(F)(F)F)cc2)OCCCC[C@@H](C)O3)cc1 | inactive
43 | Cc1ccc(-c2c[nH]c(=S)[nH]2)cc1 | inactive
44 | C[C@@H]1CN([C@H](C)CO)C(=O)c2cc(NC(=O)c3ccncc3)ccc2O[C@@H](C)CCCCO[C@@H]1CN(C)C(=O)Nc1cccc2ccccc12 | inactive

Row | SMILES | cytotoxicity call
45 | CCCCc1oc2ccc(NS(C)(=O)=O)cc2c1C(=O)c1ccc(OCCCN(CCCC)CCCC)cc1 | active
46 | COc1ccc2c3c(n(c2c1)C)[C@H](CO)N(C[C@]13CCN(CC1)C(=O)c1ccccc1F)C(=O)Nc1ccccc1F | inactive
47 | COc1ccc(NC(=O)N(C)C[C@@H]2OCCCC[C@H](C)Oc3ccc(NC(=O)Nc4ccc(F)cc4)cc3C(=O)N([C@H](C)CO)C[C@@H]2C)cc1 | inactive
48 | C[C@@H]1CCCCO[C@H](CN(C)Cc2ccccc2)[C@@H](C)CN([C@@H](C)CO)C(=O)c2cc(NC(=O)Nc3ccc(C(F)(F)F)cc3)ccc2O1 | active
49 | C[C@@H]1CN([C@@H](C)CO)C(=O)c2c(c3ccccc3n2C)-c2ccccc2CO[C@H]1CN(C)Cc1ccc(-c2ccccc2)cc1 | inactive
50 | Cc1noc(C)c1NC(=O)Nc1ccc2c(c1)CC(=O)N([C@H](C)CO)C[C@H](C)[C@H](CN(C)S(=O)(=O)c1ccccc1)O2 | inactive
51 | CC(C)NC(=O)Nc1cccc2c1O[C@H](CN(C)Cc1ccc(-c3ccccc3)cc1)[C@H](C)CN([C@@H](C)CO)C2=O | inactive
52 | COc1ccc(NC(=O)N(C)C[C@H]2OCCCC[C@H](C)Oc3ccc(NC(=O)Nc4ccc5c(c4)OCO5)cc3C(=O)N([C@@H](C)CO)C[C@@H]2C)cc1 | inactive
53 | C[C@H]1CN([C@@H](C)CO)C(=O)c2cccc(NC(=O)Nc3ccccc3)c2O[C@@H]1CN(C)Cc1ccc(Oc2ccccc2)cc1 | active
54 | C=CCC1C=C(C)CC(C)CC(OC)C2OC(O)(C(=O)C(=O)N3CCCCC3C(=O)OC(C(C)=CC3CCC(O)C(OC)C3)C(C)C(O)CC1=O)C(C)CC2OC (stereo unspecified) | inactive
55 | C[C@@H]1CCCCO[C@@H](CN(C)Cc2ccc(C(F)(F)F)cc2)[C@H](C)CN([C@@H](C)CO)C(=O)c2cc(NS(=O)(=O)c3ccc(Cl)cc3)ccc2O1 | active
56 | COCCNC(=O)NC(=O)COC(=O)c1cccn1C | inactive
57 | COc1ccc2c(c1)/C(=N\O)C(=O)N2 | inactive
58 | C[C@H]1CN([C@@H](C)CO)C(=O)c2cc(NC(=O)C3CC3)ccc2O[C@H]1CN(C)Cc1ccc(Oc2ccccc2)cc1 | inactive
59 | C[C@@H]1CN([C@H](C)CO)C(=O)Cc2cc(NC(=O)Nc3ccc4c(c3)OCO4)ccc2O[C@@H]1CN(C)Cc1ccc(Cl)c(Cl)c1 | active
60 | C[C@@H]1CN([C@@H](C)CO)C(=O)c2cc(NC(=O)Nc3ccc(C(F)(F)F)cc3)ccc2O[C@@H]1CN(C)Cc1ccc(-c2ccccc2)cc1 | active
61 | C[C@H]1CN([C@@H](C)CO)C(=O)c2cc(NC(=O)Cc3cn(C)c4ccccc34)ccc2O[C@H]1CN(C)Cc1ccc(Cl)c(Cl)c1 | inactive
62 | CCS(=O)(=O)NCC[C@H]1CC[C@H](NC(=O)C2CC2)[C@@H](CO)O1 | inactive
63 | CCc1ccccc1C(=O)N1CCC[C@@H](Cn2cc(C(C)(C)N)nn2)C1 | inactive
64 | O=C(C[C@H]1CC[C@H]2[C@@H](COC[C@@H](O)CN2S(=O)(=O)c2ccccc2)O1)N1CCc2ccccc2C1 | inactive
